The results in this text go back to PubChem BioAssay AID624416 (The Scripps Research Institute Molecular Screening Center, 2012).

Hit rate of the full screen: of about 360,000 compounds, about 1,500 (0.42%) were called active. This excerpt belongs to a sample that is enriched for actives. Unmarked numbers belong to inactive results. Rule as the data show it: active = inhibition above about 8.5%; inactive = the rest.

The experiment deals with HIV-1 gp120 / PG9 antibody interaction. In words: small molecules engaging PG9 antibody – biochemical, TR-FRET, primary screen (AID 624416). Particulars: TR-FRET gp120-PG9 antibody binding; at 6.7 µM; stronger effect = higher value. For orientation: Time-resolved FRET reads energy transfer from a long-lived donor to a nearby acceptor.
On to `C=CC1=CCN(S(=O)(=O)C(C)(C)C)[C@@H]1CCO`, for which the inhibition (in general, the change of the read-out against control, counted positive when it falls) was 0.76%.

As to `COC(=O)C1=C(C)N(Cc2ccc(C(F)(F)F)cc2)C(=NCc2ccccc2)NC1c1ccccc1C(F)(F)F` (stereo not drawn), the inhibition was -0.97%.

Take `O=C(NCc1ccccc1)[C@H]1CCCN1C(=O)[C@H]1CCCN1C(=O)N1CCOCC1`: the inhibition is -0.88%.

For `O=C(COC(=O)Cn1cnc2ccccc21)Nc1cccc2c1C(=O)c1ccccc1C2=O`, the inhibition is -1.23%.

As for `Cc1cc2c3ccccc3[nH]c(=O)n2n1`, the inhibition is 0.66%.

With `Cc1ccc(N)cc1CN1CCN(c2ncc(Cc3ccccc3)cn2)CC1`, the inhibition was -3.21%.

As to `Cc1ccc(C)c(CN2CCC(CNC(=O)C3CCCN(c4ncnc5c4nc4n5CCCCC4)C3)CC2)c1` (stereo not drawn), the inhibition is -0.22%.

Turning to `CCOC(=O)/C=C/c1ccccc1O`, the inhibition is 0.44%.

As for `COC(=O)C1=C(C)NC(=S)NC1c1ccc(OC)cc1` (stereo not drawn), the inhibition is -0.48%.

For `O=C(CN1CCCCCC1)Nc1ccc(S(=O)(=O)N2CCCCC2)cc1`, the inhibition was -1.07%.

For the compound `Cc1cc(N2CCN(C(=O)OC(C)(C)C)C[C@H]2C)ccc1N1CCN(Cc2ccccc2)[C@H](C)C1`, the inhibition was -1.9%.

For `O=C1C(=O)N(CCCN2CCOCC2)C(c2ccc([N+](=O)[O-])cc2)/C1=C(\O)c1ccc2c(c1)OCCO2` (stereo not drawn), the inhibition was -1.43%.

Regarding `Cc1nc2nc(SCC(=O)c3ccccc3)[nH]c2cc1Br`, the inhibition is 29.2% (active).

Turning to `O=C(O)Cn1cnc2c(NCc3ccccc3)ncnc21`, the inhibition is 1.02%.

As for `CCn1nnc2cc(C(=O)Nc3ccc(C(=O)OC(C)C)cc3)ccc21`, the inhibition is 20.3% (active).

`Cc1nnc(OCC(=O)NCCC2=CCCCC2)c2ccccc12`: the inhibition is -0.11%.

On to `COc1cccc(CC(=O)N2CCN(C(=O)C(=O)c3cccc(C(F)(F)F)c3)CC2)c1`, for which the inhibition was 0.18%.

For the compound `Cc1ccc(-n2ncc3c(=O)n(-c4ccc(C)c(C)c4)c(-c4ccco4)nc32)cc1`, the inhibition is 9.24% (active).

As for `C[C@@H]1ON(C)[C@H]2C[C@H]3c4cc(N5CCOCC5)ccc4CCN3C[C@@H]12`, the inhibition is -1.04%.

For `COC(=O)c1ccc(NC(=S)NN2CCOCC2)cc1`, the inhibition is -2.64%.

For `O=C1COc2ccc(C(=O)COC(=O)c3ccccc3Cl)cc2N1`, the inhibition was 28.2% (active).

In the case of `COC(=O)[C@]12C[C@H](CC(=O)NCCc3ccccc3OC)C(=O)N(Cc3ccccc3)C1=C[C@H](C(C)C)O[C@@H]2C1CC1`, the inhibition is -0.91%.

For the compound `CN1CCc2nc(SC(C(=O)O)c3ccccc3)c(C#N)c(-c3cccs3)c2C1` (stereo not drawn), the inhibition is 1.9%.
